From PubChem BioAssay (Tox21)
“And” between values parts separate entries of the source, which are not always exact repeats. Equal entries are not always repeated. Inconclusive results are not listed. A call without a number means that no potency is given here. The source holds several records for some structures; these can differ, active in one and inactive in another. The source made the active and inactive calls. Unless noted, calls follow the shape of the dose curve; as a rule, active = well fitted curve in the direction sought with a large enough effect in the repeat runs; inconclusive = weak or mixed curves; inactive = no such curve, though single readings can be large; an effect the other way counts as inactive or inconclusive.

What was measured:
[1] = target: Aryl hydrocarbon receptor (Homo sapiens) (UniProt P35869); assay: qHTS assay to identify small molecule that activate the aryl hydrocarbon receptor (AhR) signaling pathway (AID 743085); also: nearly all actives have a fitted effect of over 15% in size; also: potency is read from the fitted curve at half-maximal effect;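 as to activation: HG2L7.5c1 human HepG2 liver cells with stably integrated DRE-driven firefly reporter; series mostly up to about 70 µM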
Sequence of Aryl hydrocarbon receptor (Homo sapiens) (P35869 whole entry, looked up): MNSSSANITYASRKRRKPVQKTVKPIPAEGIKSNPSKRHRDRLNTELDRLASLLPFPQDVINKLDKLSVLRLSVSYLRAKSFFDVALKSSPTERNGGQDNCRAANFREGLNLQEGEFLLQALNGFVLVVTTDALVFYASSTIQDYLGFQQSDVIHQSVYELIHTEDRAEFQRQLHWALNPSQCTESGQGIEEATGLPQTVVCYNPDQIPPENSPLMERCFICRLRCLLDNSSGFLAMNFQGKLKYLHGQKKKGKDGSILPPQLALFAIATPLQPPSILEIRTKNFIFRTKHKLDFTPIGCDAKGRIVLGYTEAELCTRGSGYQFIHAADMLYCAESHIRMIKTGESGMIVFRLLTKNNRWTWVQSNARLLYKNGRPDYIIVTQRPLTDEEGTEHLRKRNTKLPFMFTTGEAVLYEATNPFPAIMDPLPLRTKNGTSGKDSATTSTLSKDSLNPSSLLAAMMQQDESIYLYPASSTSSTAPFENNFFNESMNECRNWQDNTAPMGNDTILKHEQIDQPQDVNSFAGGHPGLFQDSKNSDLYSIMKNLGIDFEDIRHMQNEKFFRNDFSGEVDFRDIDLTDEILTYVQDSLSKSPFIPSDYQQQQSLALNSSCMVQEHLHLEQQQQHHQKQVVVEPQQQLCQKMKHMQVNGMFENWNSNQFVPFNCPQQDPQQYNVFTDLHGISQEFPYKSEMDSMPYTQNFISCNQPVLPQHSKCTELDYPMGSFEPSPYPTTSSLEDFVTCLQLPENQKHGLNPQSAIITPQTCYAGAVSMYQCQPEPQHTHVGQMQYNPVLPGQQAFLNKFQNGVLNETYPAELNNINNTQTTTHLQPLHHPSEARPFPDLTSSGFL
How it was run: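 HepG2 cells (HG2L7.5c1) stably carrying a firefly luciferase reporter driven by 20 dioxin responsive elements were exposed to compound for 24 h at 37C after a 5 h settling period; luminescence rise (ONE-Glo) indicated activation.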

[2] = qHTS assay to identify small molecule that activate the aryl hydrocarbon receptor (AhR) signaling pathway - cell viability counter screen (AID 743086); also: nearly all actives have a fitted effect of over 45% in size; also: potency is read from the fitted curve at half-maximal effect
How it was run: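 HepG2-AhR-luc (HG2L7.5c1) cells, 4000/well, were preincubated 5 h at 37C, exposed to compound in qHTS format for 24 hr at 37C, then given CellTiter-Fluor for 30 min; viability was read as fluorescence in the reporter wells.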

[3] = target: Peroxisome proliferator-activated receptor gamma (Homo sapiens) (UniProt P37231); assay: qHTS assay to identify small molecule agonists of the peroxisome proliferator-activated receptor gamma (PPARg) signaling pathway (AID 743094; active = well fitted activation curve with a large enough effect in the signal ratio in the repeat runs, not every such curve was filed as active; the % refers to the signal ratio; also: potency is read from the fitted curve at half-maximal effect)
Sequence of Peroxisome proliferator-activated receptor gamma (Homo sapiens) (P37231 whole entry, looked up): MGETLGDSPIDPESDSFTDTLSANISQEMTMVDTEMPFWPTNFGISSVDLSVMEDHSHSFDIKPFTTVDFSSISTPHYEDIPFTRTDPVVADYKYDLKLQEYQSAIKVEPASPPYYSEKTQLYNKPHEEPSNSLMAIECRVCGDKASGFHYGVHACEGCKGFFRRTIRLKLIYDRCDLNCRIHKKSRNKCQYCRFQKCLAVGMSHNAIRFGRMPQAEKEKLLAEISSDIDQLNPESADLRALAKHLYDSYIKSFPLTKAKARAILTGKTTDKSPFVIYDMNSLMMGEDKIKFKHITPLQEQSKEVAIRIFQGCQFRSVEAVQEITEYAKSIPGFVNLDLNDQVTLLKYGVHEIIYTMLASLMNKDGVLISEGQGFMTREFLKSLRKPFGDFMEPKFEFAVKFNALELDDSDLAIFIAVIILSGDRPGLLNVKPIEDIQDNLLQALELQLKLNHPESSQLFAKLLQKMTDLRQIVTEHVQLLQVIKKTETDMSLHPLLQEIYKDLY
How it was run: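 Agonist activity was taken from a beta-lactamase reporter (FRET substrate, 1 h at room temperature) in HEK293H cells carrying a PPARg UAS-bla construct. Compounds in DMSO were incubated 17 h at 37C after a 5 h cell pre-incubation.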

[4] = qHTS assay for small molecule agonists of the antioxidant response element (ARE) signaling pathway (AID 743202; active = well fitted activation curve with a large enough effect in the signal ratio in the repeat runs, not every such curve was filed as active; the % refers to the signal ratio; also: potency is read from the fitted curve at half-maximal effect)
How it was run: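 Following a 16 h, 37 C exposure of reporter HepG2 cells (ARE-driven beta-lactamase, 2,000 cells/well) to compounds, FRET substrate was applied for 2 h at room temperature and fluorescence intensity recorded.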

[5] = qHTS assay for small molecule agonists of the antioxidant response element (ARE) signaling pathway - cell viability counter screen (AID 743203; calls by dose curve; also: nearly all actives have a fitted effect of over 55% in size; also: potency is read from the fitted curve at half-maximal effect)
How it was run: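 Viability counter screen: CellTiter-Glo luminescence, read after 30 min at room temperature, in ARE-bla HepG2 wells. Compound exposure lasted 16 h at 37C/5% CO2, following a 5 h pre-incubation of the cells after plating.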

[6] = qHTS assay for small molecule activators of the heat shock response signaling pathway (AID 743210; active = well fitted activation curve with a large enough effect in the signal ratio in the repeat runs, with a control signal flat, not every such curve was filed as active; the % refers to the signal ratio; also: series mostly up to about 63 µM)
How it was run: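 Heat shock element–beta-lactamase HeLa reporter cells; qHTS with compounds for 5 h at 37 C; detection by FRET substrate fluorescence after 2.5 h at RT.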

[7] = qHTS assay to identify small molecule agonists of the peroxisome proliferator-activated receptor delta (PPARd) signaling pathway - cell viability counter screen (AID 743211); also: nearly all actives have a fitted effect of over 55% in size; also: potency is read from the fitted curve at half-maximal effect
How it was run: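 PPARd-bla HEK293H cells (UAS-beta-lactamase reporter) were treated with compounds for 17 h at 37 C. Viability was then read in the same wells by CellTiter-Glo luminescence after 30 min at room temperature.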

[8] = qHTS assay to identify small molecule antagonists of the peroxisome proliferator-activated receptor delta (PPARd) signaling pathway - cell viability counter screen (AID 743213); also: nearly all actives have a fitted effect of over 50% in size; also: potency is read from the fitted curve at half-maximal effect
How it was run: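 PPARd-bla HEK293H cells were treated with compounds plus agonist L165041 (300 nM final) for 17 h at 37 C. Viability was then read in the same wells by CellTiter-Glo luminescence after 30 min at room temperature.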

[9] = target: Peroxisome proliferator-activated receptor delta (Homo sapiens) (UniProt Q03181); assay: qHTS assay to identify small molecule antagonists of the peroxisome proliferator-activated receptor delta (PPARd) signaling pathway (AID 743215; active = well fitted inhibition curve with a large enough effect in the signal ratio in the repeat runs, not every such curve was filed as active; the % refers to the signal ratio;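 also: cells stimulated with agonist L165041 at 300 nM final during compound exposure; series mostly up to about 62 µM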)
Sequence of Peroxisome proliferator-activated receptor delta (Homo sapiens) (Q03181 whole entry, looked up): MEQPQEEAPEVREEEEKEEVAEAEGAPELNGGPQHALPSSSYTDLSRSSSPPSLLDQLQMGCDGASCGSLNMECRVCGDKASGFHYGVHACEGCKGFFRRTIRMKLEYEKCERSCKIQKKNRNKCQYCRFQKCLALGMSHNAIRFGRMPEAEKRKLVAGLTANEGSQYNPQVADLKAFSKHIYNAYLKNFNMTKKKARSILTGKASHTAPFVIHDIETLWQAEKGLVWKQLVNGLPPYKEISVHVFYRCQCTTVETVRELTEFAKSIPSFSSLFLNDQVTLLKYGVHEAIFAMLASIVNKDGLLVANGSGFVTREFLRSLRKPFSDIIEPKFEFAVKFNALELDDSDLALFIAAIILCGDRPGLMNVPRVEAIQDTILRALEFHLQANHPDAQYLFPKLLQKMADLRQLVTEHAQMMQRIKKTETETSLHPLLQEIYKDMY
How it was run: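 Agonist L165041 (300 nM final) added with compound to PPARd-bla HEK293H UAS-bla reporter cells; 17 h incubation at 37 C. Read-out: LiveBLAzer FRET substrate, 2 h at room temperature, fluorescence intensity.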

[10] = qHTS assay to identify small molecule agonists of the farnesoid-X-receptor (FXR) signaling pathway - cell viability counter screen (AID 743218); also: nearly all actives have a fitted effect of over 45% in size; also: potency is read from the fitted curve at half-maximal effect
How it was run: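 Viability counter screen in the same wells: CellTiter-Glo luminescence, 30 min room-temperature incubation, measured after the beta-lactamase read. Cells were GeneBLAzer FXR-UAS-bla HEK 293T, compound-treated 16 h at 37C.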

[11] = qHTS assay to identify small molecule antagonists of the farnesoid-X-receptor (FXR) signaling pathway - cell viability counter screen (AID 743221; active = well fitted cell-killing curve with a large enough effect in the repeat runs, not every such curve was filed as active; also: nearly all actives have a fitted effect of over 50% in size; also: potency is read from the fitted curve at half-maximal effect)
How it was run: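 FXR-UAS-bla HEK 293T cells were treated with test compounds plus chenodeoxycholic acid (50 uM final) for 16 h at 37 C. Cell viability in the same wells was then read as CellTiter-Glo luminescence after 30 min at room temperature.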

[12] = target: Vitamin D3 receptor (Homo sapiens) (UniProt P11473); assay: qHTS assay to identify small molecule agonists of the vitamin D receptor (VDR) signaling pathway (AID 743222; calls by dose curve)
Sequence of Vitamin D3 receptor (Homo sapiens) (P11473 whole entry, looked up): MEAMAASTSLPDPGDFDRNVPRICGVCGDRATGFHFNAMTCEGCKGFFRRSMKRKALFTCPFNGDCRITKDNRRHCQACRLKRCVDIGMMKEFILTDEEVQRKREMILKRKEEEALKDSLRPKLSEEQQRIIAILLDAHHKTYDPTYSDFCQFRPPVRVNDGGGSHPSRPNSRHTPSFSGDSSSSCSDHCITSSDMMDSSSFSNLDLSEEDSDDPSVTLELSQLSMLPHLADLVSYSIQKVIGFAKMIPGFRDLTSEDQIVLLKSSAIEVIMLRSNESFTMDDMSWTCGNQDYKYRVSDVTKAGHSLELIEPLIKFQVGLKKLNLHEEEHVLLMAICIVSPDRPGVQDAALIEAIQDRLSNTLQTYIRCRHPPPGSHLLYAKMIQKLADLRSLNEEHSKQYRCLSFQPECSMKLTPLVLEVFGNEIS
How it was run: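 Agonist mode, beta-lactamase reporter: fluorescence from LiveBLAzer B/G FRET substrate (2 h, room temperature) read after 16 h compound treatment at 37 C of VDR-bla cells, which were pre-incubated 4 h after seeding.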

[13] = target: Vitamin D3 receptor (Homo sapiens) (UniProt P11473); assay: qHTS assay to identify small molecule antagonists of the vitamin D receptor (VDR) signaling pathway (AID 743223; active = well fitted inhibition curve with a large enough effect in the signal ratio in the repeat runs, not every such curve was filed as active; the % refers to the signal ratio)
How it was run: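 VDR-bla cells were plated, incubated 4 h at 37C, then given compound and 1alpha,25-dihydroxyvitamin D3 (3 nM final). After 16 h at 37C, LiveBLAzer B/G FRET substrate was added for 2 h at room temperature and fluorescence read.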

[14] = qHTS assay to identify small molecule agonists of the vitamin D receptor (VDR) signaling pathway - cell viability counter screen (AID 743224); also: nearly all actives have a fitted effect of over 50% in size; also: potency is read from the fitted curve at half-maximal effect
How it was run: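 Counter screen run in the same wells as the VDR-bla reporter assay: CellTiter-Glo luminescence, 30 min at room temperature, after 16 h compound treatment at 37C of cells pre-plated for 4 h.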

[15] = qHTS assay to identify small molecule antagonists of the peroxisome proliferator-activated receptor gamma (PPARg) signaling pathway - cell viability counter screen (AID 743194); conditions: Potency: co-treated with 50 nM rosiglitazone; also: nearly all actives have a fitted effect of over 55% in size; also: potency is read from the fitted curve at half-maximal effect
How it was run: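 PPARg-UAS-bla HEK293H cells were plated, rested 5 h at 37 C, then treated with compounds plus rosiglitazone (50 nM final) for 17 h at 37 C; viability was then read by CellTiter-Glo luminescence after 30 min at room temperature.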

[16] = qHTS assay for small molecule activators of the heat shock response signaling pathway - cell viability counter screen (AID 743209); also: nearly all actives have a fitted effect of over 50% in size
How it was run: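 Cytotoxicity counter screen run in the same wells as the heat-shock bla reporter assay: HeLa HSE-bla cells, 5 h compound exposure at 37 C, viability read by CellTiter-Glo luminescence.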

[17] = target: Bile acid receptor (Homo sapiens) (UniProt Q96RI1); assay: qHTS assay to identify small molecule antagonists of the farnesoid-X-receptor (FXR) signaling pathway (AID 743217; active = well fitted inhibition curve with a large enough effect in the signal ratio in the repeat runs, not every such curve was filed as active; the % refers to the signal ratio)
Sequence of Bile acid receptor (Homo sapiens) (Q96RI1 whole entry, looked up): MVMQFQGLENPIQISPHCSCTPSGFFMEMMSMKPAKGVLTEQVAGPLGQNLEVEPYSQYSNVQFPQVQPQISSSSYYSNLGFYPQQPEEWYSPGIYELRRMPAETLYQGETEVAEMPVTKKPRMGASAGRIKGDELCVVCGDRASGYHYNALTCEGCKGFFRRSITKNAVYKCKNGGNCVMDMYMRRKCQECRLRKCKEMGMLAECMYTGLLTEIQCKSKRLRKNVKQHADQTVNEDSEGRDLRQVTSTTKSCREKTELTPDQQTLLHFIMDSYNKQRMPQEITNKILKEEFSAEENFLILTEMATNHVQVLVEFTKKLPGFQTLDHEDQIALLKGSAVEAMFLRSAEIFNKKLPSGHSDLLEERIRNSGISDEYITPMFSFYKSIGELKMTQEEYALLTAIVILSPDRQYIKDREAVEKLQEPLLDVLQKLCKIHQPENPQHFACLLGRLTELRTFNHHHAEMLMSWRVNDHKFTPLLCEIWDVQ
How it was run: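 Antagonist mode: chenodeoxycholic acid at 50 uM final stimulates a UAS-driven beta-lactamase reporter in HEK 293T FXR-bla cells during 16 h, 37C compound exposure. Read-out is FRET substrate fluorescence after 2 h at room temperature.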

[18] = target: Bile acid receptor (Homo sapiens) (UniProt Q96RI1); assay: qHTS assay to identify small molecule agonists of the farnesoid-X-receptor (FXR) signaling pathway (AID 743220; active = well fitted activation curve with a large enough effect in the signal ratio in the repeat runs, not every such curve was filed as active; the % refers to the signal ratio)
How it was run: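 FXR-UAS-bla HEK 293T cells carrying a UAS-driven beta-lactamase reporter were plated for 5 h at 37C/5% CO2, then exposed to DMSO-dissolved Tox21 10K compounds for 16 h at 37C. A LiveBLAzer B/G FRET substrate was loaded for 2 h at room temperature before fluorescence reading.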

[19] = target: Peroxisome proliferator-activated receptor delta (Homo sapiens) (UniProt Q03181); assay: qHTS assay to identify small molecule agonists of the peroxisome proliferator-activated receptor delta (PPARd) signaling pathway (AID 743212; calls by dose curve)
How it was run: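 Beta-lactamase reporter read by fluorescence (LiveBLAzer B/G FRET, 2 h, room temperature). Test agents, in DMSO, incubated at 37 C with PPARd-bla HEK293H cells.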

[20] = target: Peroxisome proliferator-activated receptor gamma (Homo sapiens) (UniProt P37231); assay: qHTS assay to identify small molecule antagonists of the peroxisome proliferator-activated receptor gamma (PPARg) signaling pathway (AID 743191; calls by dose curve; also: series mostly up to about 63 µM; nearly all actives have a fitted effect of over 30% in size)
How it was run: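 GeneBLAzer PPARg UAS-bla HEK293H cells carrying a UAS-driven beta-lactamase reporter were plated at 3000 cells/well, preincubated 5 h at 37C, then given compound for 17 h at 37C; LiveBLAzer B/G FRET substrate was read after 1 h at room temperature.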

SMILES	Potency [1]	Potency [2]	Potency [3]	Potency [4]	Potency [5]	Potency [6]	Potency [7]	Potency [8]	Potency [9]	Potency [10]	Potency [11]	outcome [12]	Potency [13]	Potency [14]	Potency [15]	Potency [16]	Potency [17]	outcome [18]	outcome [19]	Potency [20]
CC(C)(c1ccccc1)c1cc(-n2nc3ccccc3n2)c(O)c(C(C)(C)c2ccccc2)c1	inactive	inactive	inactive	inactive	inactive	inactive	inactive	inactive	inactive	inactive	inactive	inactive	inactive	inactive						
O=C1CC[C@@]2(O)[C@H]3Cc4ccc(O)c5c4[C@@]2(CCN3CC2CC2)[C@H]1O5	inactive	inactive			inactive	inactive	inactive	inactive		inactive	inactive				inactive	inactive	inactive	inactive		
O=C(O)C(F)(F)C(F)(F)C(F)(F)C(F)(F)C(F)(F)C(F)(F)C(F)(F)C(F)(F)F	inactive	inactive		6.86 µM (active)	61.1 µM (active)		inactive	inactive			inactive	inactive	inactive	inactive		inactive	inactive	inactive		
C[N+](C)(C)CCOC(=O)C(O)(c1ccccc1)c1ccccc1	inactive	inactive			inactive	inactive	inactive		inactive		inactive	inactive	inactive		inactive	inactive			inactive	
C#C[C@]1(O)CC[C@H]2[C@@H]3CCC4=CC(=O)CCC4=C3C=C[C@@]21CC	inactive	inactive			inactive	inactive	inactive	inactive						inactive		inactive				
CCCCCCCCCCCCN(C)C	inactive	inactive	inactive		inactive	inactive	inactive	inactive	inactive	inactive	inactive	inactive	inactive	inactive			inactive	inactive	inactive	
COC(=O)C1(O)c2ccccc2-c2ccccc21	inactive	inactive			inactive		inactive	inactive	inactive	inactive	inactive	inactive		inactive	inactive				inactive	
O=C(Cl)OCCOCCOC(=O)Cl	inactive	inactive	inactive		inactive		inactive				inactive	inactive		inactive		inactive				
CC(Oc1cccc(Cl)c1)C(=O)O (configuration not stated)	inactive		inactive	inactive	inactive	inactive	inactive	inactive				inactive	inactive	inactive	inactive	inactive	inactive	inactive	inactive	inactive
C[C@]12C=CC3=C4CCC(=O)C=C4CC[C@H]3[C@@H]1CC[C@@H]2O	inactive	inactive		6.07 µM (active)	inactive		inactive			inactive	inactive			inactive	inactive					
CCCCCCCCCCCC[N+](C)(C)CCOc1ccccc1	inactive	68.6 µM (active)			30.6 µM (active) and 29.8 µM (active)		13.8 µM (active) and 11.9 µM (active)	17.4 µM (active)		24.6 µM (active)	49 µM (active)	inactive		24.6 µM (active) and inactive	21.9 µM (active) and 13.3 µM (active)					
CN(C)C(=O)Nc1cccc(OC(=O)NC(C)(C)C)c1	inactive	inactive	inactive		inactive	inactive	inactive	inactive	inactive	inactive	inactive	inactive		inactive		inactive			inactive	
Clc1ccc(Cl)c(Cl)c1	inactive	inactive			inactive		inactive	inactive		inactive	inactive	inactive	inactive	inactive		inactive				
CN(C)c1ccc(N=O)cc1	21.8 µM (active) and 21.7 µM (active)	61.3 µM (active) and 68.6 µM (active)			inactive and 54.5 µM (active)		43.6 µM (active)	43.6 µM (active)		inactive and 49 µM (active)	inactive		inactive	19.6 µM (active) and 43.6 µM (active)	49.1 µM (active) and 34.7 µM (active)		inactive	inactive	inactive	
C=CCc1ccccc1O	inactive	inactive			inactive	inactive	inactive	inactive	inactive	inactive	inactive	inactive	inactive	inactive	inactive		inactive	inactive		
CC(=O)NNc1ccccc1	inactive	inactive		inactive	inactive							inactive	inactive		inactive	inactive	inactive	inactive		
COP(=O)(OC)OC(Br)C(Cl)(Cl)Br (configuration not stated)	inactive	inactive	54.9 µM (active)	19.4 µM (active) and 9.69 µM (active)	inactive	inactive				inactive	inactive	inactive	inactive			inactive				
C[C@H]1[C@@H]2Cc3ccc(O)cc3[C@@]1(C)CCN2C	inactive	inactive			inactive	inactive	inactive	inactive		inactive	inactive	inactive		inactive	inactive	inactive	inactive	inactive		
CCCCC#N	inactive	inactive		inactive	inactive	inactive	inactive	inactive	inactive	inactive	inactive			inactive		inactive			inactive	
